Screens deposited in PubChem by National Center for Advancing Translational Sciences (NCATS).
D3 antag: antagonists of human D3 dopamine receptor | max response, negative = inhibition, % | 2.5% of 360,000 active | D3R cells, DiscoveRx beta-arrestin luminescence, antagonist mode; stronger effect = lower value; in the data active = max response below about -50%; inconclusive = no clear call, values can overlap the other calls; note: % is set by controls: 0 for no effect and ±100 for the full control effect
Target sequence (P35462 whole entry, looked up): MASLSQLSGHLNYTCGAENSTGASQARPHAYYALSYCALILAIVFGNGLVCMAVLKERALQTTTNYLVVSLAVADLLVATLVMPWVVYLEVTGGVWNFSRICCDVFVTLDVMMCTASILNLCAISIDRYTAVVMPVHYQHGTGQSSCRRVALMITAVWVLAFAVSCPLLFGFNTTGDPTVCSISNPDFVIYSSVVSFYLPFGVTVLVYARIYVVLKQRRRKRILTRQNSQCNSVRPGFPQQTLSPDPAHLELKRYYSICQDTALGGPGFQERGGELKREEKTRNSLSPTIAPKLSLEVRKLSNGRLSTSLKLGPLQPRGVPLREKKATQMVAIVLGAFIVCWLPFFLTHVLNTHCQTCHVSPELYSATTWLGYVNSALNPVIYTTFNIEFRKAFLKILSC
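Cells expressing the human receptor were seeded at 1500 cells/well, incubated overnight at 37 degrees C in 5% CO2, then exposed to library compounds with dopamine controls for 90 minutes at 37 degrees C before luminescent detection.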
HepG2 tox: HepG2 cytotoxicity, counter-screen for TGF-b inhibitors | Potency, µM (doses to about 46.1 µM), for the others: at the top dose activity change, negative = cytotoxicity, actives largely listed as cytotoxic | 0.76% of 410,000 active | HepG2 CAGA-GFP viability, ATP luminescence, 18 h; note: potency is the fitted concentration of half-maximal effect
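HepG2 CAGA-GFP cells (1000/well, DMEM with 1% FBS) received compound, then TGF-beta at 500 pg/mL final, and were incubated 18 hours at 37 degrees C. Viability was read by CellTiter-Glo luminescence. Media-only wells were set as complete cell-killing and DMSO as no toxicity.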
ATXN2 expr inh: reduces ATXN2 reporter expression in HEK-293 cells; Potency, µM (top dose mostly 57 µM), inactives show at the top dose activity change, negative = inhibition, usual class: inhibitors; 0.72% of 360,000 active; HEK-293 ATXN2-luciferase reporter, luminescence, 24 h; note: potency is the fitted concentration of half-maximal effect; % is set by controls: 0 for no effect and ±100 for the full control effect; nearly all actives have a fitted effect of over 55% in size
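qHTS (up to 57 uM final) was run with 24 h compound exposure of reporter cells at 37 °C. Each well was multiplexed: SteadyGlo luminescence measured ATXN2-luciferase expression after a fluorogenic Gly-Phe-AFC viability readout (25 uM final).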
D3 ag: activates the human D3 dopamine receptor; P35462; D3R DiscoveRx beta-arrestin cells, luminescence, 90 min; max activation, %; 0.58% of 410,000 active; in the data active = max activation above about 30%; note: 0% is about no effect
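Agonist-mode cell screen: cells plated at 1500/well and incubated overnight at 37 °C, then exposed to library compounds for 90 min at 37 °C. Detection reagent was added for 30–60 min at room temperature, and luminescence was read.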
TGFb SMAD3 inh: TGF-b pathway inhibition; HepG2 CAGA-GFP TGF-b/SMAD3 reporter, GFP fluorescence, 18 h; TGF-beta stimulated, 500 pg/mL final; Potency, µM (series often up to 46.1 µM), inactives show at the highest dose activity, negative = inhibition, actives largely listed as inhibitors; 1.2% of 410,000 active; note: potency is the fitted concentration of half-maximal effect; % is set by controls: 0 for no effect and ±100 for the full control effect; nearly all actives have a fitted effect of over 65% in size
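GFP signal (ex488/em500-530) from TGF-beta-stimulated HEPG2 CAGA-GFP cells, 500 pg/mL final, 18 h at 37 degrees C in DMEM plus 1% FBS, normalized to unstimulated and DMSO-stimulated controls.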
ATXN viability: cell viability loss in ATXN counter-screen | S2 cells (HEK-293 line with an ATXN2-luciferase reporter) viability, CellTiter-Fluor protease fluorescence, 24 h | Potency, µM (doses to about 56.7 µM), most hits filed as cytotoxic | 0.49% of 400,000 active; note: potency is the fitted concentration of half-maximal effect; nearly all actives have a fitted effect of over 40% in size
* = called active by the depositor; ! = repeats disagree. Shown are actives, neighbours in structure and some others; about 4.8% of the full set was active somewhere. Unless noted, calls come from the whole dose curve; as a rule, active = well fitted curve in the direction sought with a large enough effect; inconclusive = small, poorly fitted or top-dose-only effect, or another doubt; inactive = no such curve, though single readings can be large; an effect the other way counts as inactive or inconclusive.

For CN(C)S(=O)(=O)c1ccc(NC(=O)CN2CCN(c3ccccn3)CC2)cc1 the results were D3 antag 11, HepG2 tox 7%, ATXN2 expr inh -6%, D3 ag 66*, TGFb SMAD3 inh 17% and ATXN viability inactive.
For O=[N+]([O-])c1cc(Cl)cc(/C=N\Nc2ccccn2)c1O the results were D3 antag -106*, HepG2 tox -44%, ATXN2 expr inh 7.1µM*, D3 ag -34, TGFb SMAD3 inh inconclusive and ATXN viability inconclusive.
For CCCCCn1c(=N)n(CC(O)COc2cccc(C)c2)c2ccccc21 (stereo unspecified) the results were HepG2 tox -107%, ATXN2 expr inh 32µM*, D3 ag 1, TGFb SMAD3 inh inconclusive and ATXN viability 20µM*.
For Cc1ccc(Cc2c(-c3ccco3)nc3c(C)cc(Br)cn23)cc1 the results were D3 antag inconclusive, HepG2 tox -103%, ATXN2 expr inh 10%, D3 ag -7, TGFb SMAD3 inh inconclusive and ATXN viability inconclusive.
CCCN1C(=O)C(=O)c2cc(Cl)ccc21 was read as D3 antag -74*, HepG2 tox -78%, ATXN2 expr inh inconclusive, D3 ag -35, TGFb SMAD3 inh 13µM* and ATXN viability inconclusive.
Screening CCOC(=O)c1ccc2c(c1)sc1nc(-c3ccc(OCC)cc3)cn12 returned HepG2 tox 9%, D3 ag 7 and TGFb SMAD3 inh -1%.
c1ccc(CN=C(NCc2ccccc2)NCc2ccccc2)cc1 was read as D3 antag -7, HepG2 tox 22µM*, ATXN2 expr inh inconclusive, D3 ag -5, TGFb SMAD3 inh inconclusive and ATXN viability inactive.
`CC1CCCN(C/C=C/c2ccccc2[N+](=O)[O-])C1` (stereo unspecified) gave D3 antag -91*, HepG2 tox 0%, ATXN2 expr inh 2%, D3 ag -50, TGFb SMAD3 inh -27% and ATXN viability inactive.
For CC(C)(C)c1ccc(CN2C3=NCCCN3c3ccccc32)cc1 the results were D3 antag -63*, HepG2 tox 16µM*, ATXN2 expr inh inconclusive, D3 ag -1, TGFb SMAD3 inh inconclusive and ATXN viability inconclusive.
`N#Cc1ccc(/C=C/C(=O)c2ccccc2)cc1` gave D3 antag -70*, HepG2 tox -61%, D3 ag -5, TGFb SMAD3 inh inconclusive and ATXN viability inconclusive.
Cc1ccc(C(=O)Nc2nnc(-c3ccco3)o2)cc1 was read as D3 antag -19, HepG2 tox -21%, ATXN2 expr inh inconclusive, D3 ag -6, TGFb SMAD3 inh 0% and ATXN viability inactive.
Screening Cc1oc(-c2ccc(Cl)cc2)nc1CN1CCC(C(=O)NCCCN2CCCC(C)C2)CC1 (stereo unspecified) returned D3 antag -15, HepG2 tox 14µM*, ATXN2 expr inh inconclusive, D3 ag -7, TGFb SMAD3 inh inconclusive and ATXN viability inconclusive.
`COc1ccc(C(=O)NCC(c2ccco2)N(C)C)cc1S(=O)(=O)NCc1ccc(Cl)cc1` (stereo unspecified) gave D3 antag -97*, HepG2 tox -13%, ATXN2 expr inh 15%, D3 ag -21, TGFb SMAD3 inh -2% and ATXN viability inactive.
For CC(C)C(=O)Nc1cccc(N2CCN(CCCN3C(=O)C4CCCCN4C3=O)CC2)c1 (stereo unspecified) the results were D3 antag -1, HepG2 tox -8%, ATXN2 expr inh 10%, D3 ag -6, TGFb SMAD3 inh 13% and ATXN viability inactive.
Screening O=C1N/C(=N/NC(=O)c2cccc3ccccc23)S/C1=C\c1ccccc1OCc1ccccc1 returned D3 antag -59*, HepG2 tox -22%, ATXN2 expr inh -12%, D3 ag 6, TGFb SMAD3 inh inconclusive and ATXN viability inactive.
CCC1Nc2ncnc(N3CCOCC3)c2N(Cc2ccc(Br)cc2)C1=O (stereo unspecified) was read as D3 antag -4, HepG2 tox -16%, ATXN2 expr inh -9%, D3 ag -23, TGFb SMAD3 inh -2% and ATXN viability inactive.
Screening Cc1cccc(C)c1-n1nnnc1C(c1ccnc2ccccc12)N1CCCC1 (stereo unspecified) returned D3 antag -56*, ATXN2 expr inh -12%, D3 ag -10 and ATXN viability inactive.
`CS(=O)(=O)N1CCN(C2C3CC4CC(C3)CC2C4)CC1` (stereo unspecified) gave D3 antag 0, HepG2 tox -40%, ATXN2 expr inh -32%, D3 ag -16, TGFb SMAD3 inh -8% and ATXN viability inactive.
Screening CCCCNc1c(-c2cccc(-c3cc(C(C)=O)cs3)c2)nc2cc(C)ccn12 returned D3 antag 26, HepG2 tox -27%, ATXN2 expr inh 22µM*, D3 ag 7, TGFb SMAD3 inh inconclusive and ATXN viability 11µM*.
Cc1ccc(NC(=O)c2c(C)oc3ncn(CC(C)C)c(=O)c23)nc1 was read as HepG2 tox -14%, ATXN2 expr inh -3%, D3 ag -11, TGFb SMAD3 inh -22% and ATXN viability inactive.
Screening CCC1CN(CCNC(=O)c2ccnc(Cl)c2)Cc2cc(OC)ccc2O1 (stereo unspecified) returned ATXN viability inactive.
For CSCC(C)N1CCC(n2nccc2NC(=O)CCCc2ccccc2)CC1 (stereo unspecified) the results were D3 antag 1, HepG2 tox 5%, ATXN2 expr inh -17%, D3 ag -7, TGFb SMAD3 inh 22% and ATXN viability inactive.
Screening C/C(=N\NC(=O)c1ccc(O)cc1)c1ccc(N2CCOCC2)cc1 returned D3 antag 7, HepG2 tox 8%, ATXN2 expr inh -16%, D3 ag 5, TGFb SMAD3 inh 13% and ATXN viability inactive.
`CC1CCCN(CCCNC(=O)c2ccc3c(c2)N(Cc2cccc(Cl)c2)C(=O)c2ccccc2S3(=O)=O)C1` (stereo unspecified) gave HepG2 tox -95%, D3 ag -25 and TGFb SMAD3 inh inconclusive.
Cc1ccc(NC(=S)N(CCN(C)C)C(C)c2ccco2)c(C)c1 (stereo unspecified) was read as D3 antag -5, HepG2 tox -16%, D3 ag -4, TGFb SMAD3 inh -27% and ATXN viability inactive.
`Cc1ccc(-c2nc(CS(=O)CC(=O)N3CCN(c4ccc(Cl)cc4)CC3)c(C)o2)cc1` (stereo unspecified) gave HepG2 tox -19%, ATXN2 expr inh inconclusive, D3 ag 7, TGFb SMAD3 inh -4% and ATXN viability inconclusive.
`OCCNc1ncnc2c1c(-c1ccccc1)c(-c1ccccc1)n2Cc1ccco1` gave D3 antag -4, HepG2 tox -44%, ATXN2 expr inh -1%, D3 ag 1, TGFb SMAD3 inh 3% and ATXN viability inactive.
